Reference: PubChem BioAssay (NCI)
Several values for one entry are separate records, joined by “and”; a condition that tells them apart may be missing. Equal values may be shown once. Compounds without any hit were thinned out: in the full panel of roughly 83,000, 20% have a hit.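 Method: cells in 96-well plates; compound added at one concentration; 48 h incubation; percent growth measured; values under 10 scored active.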 A number with no mark means an inactive call. Activity calls are given as the source filed them.

Tested on: MDA-MB-468 breast
Test: NCI-60 one-dose screen, 48 h (100 = growth as untreated, 0 = no growth, -100 = all killed)
Conditions: 10 µM unless noted

Row | SMILES | growth
1 | COc1ccc(Cn2nc(-c3cc(OC)c(OC)c(OC)c3)c3c2CCc2cnoc2-3)cc1OC | -12.8% (active)
2 | O=C(Nc1ccncc1)C(=O)c1cn(S(=O)(=O)c2ccc(Br)cc2)c2ccccc12 | 6.9% (active)
3 | CCCCCCC(O)(c1ccc(F)cc1)C(CN1CCOCC1)c1ccccc1 (stereo not given) | 28%
4 | CS(=O)(=O)c1ccc(/C(=N/N=C(N)N)c2ccc(Cl)cc2)cc1 | 68.5%
5 | COc1ccc(/C(C)=N/NC(=O)c2ccc(S(C)(=O)=O)cc2)cc1OC | 95.7%
6 | Cc1cn(-c2cc(NC(=O)c3cccc(C#Cc4cccc5[nH]nc(N)c45)c3)cc(C(F)(F)F)c2)cn1 | 67.7%
7 | COCCOc1ccc(-c2csc(NC(=O)CN3CCN(CCO)CC3)n2)cc1NS(=O)(=O)c1cccc2c(N(C)C)cccc12 | 60.7%
8 | C=C1C(=O)O[C@H]2[C@H]1CC/C(COC(=O)N[C@H]1C[C@H](O[C@H]3C[C@](O)(C(=O)CO)Cc4c(O)c5c(c(O)c43)C(=O)c3c(OC)cccc3C5=O)O[C@@H](C)[C@H]1O)=C\CC[C@@]1(C)O[C@@H]21 | -55.9% (active)
9 | CCC#CC[C@H](O)C/C=C1/C(=O)C=C[C@@H]1C/C=C\CCCC(=O)OC | 12.4%
10 | CCN(CC)CCC(CNc1c2ccc([N+](=O)[O-])cc2nc2cc(OC)c(OC)cc12)c1ccccc1 (stereo not given) | -58% (active) and -86.9% (active)
11 | O=c1[nH]nc(-c2ccccc2)c2sc3ncc(-c4ccc(Br)cc4)n3c12 | 13.7%
12 | O=C(NCCCNc1cc(-c2cn(-c3ccccc3)nc2-c2cccc(O)c2)ccn1)c1cccc(O)c1 | 29.3%
13 | Cc1cc2c(F)c(Oc3ncnn4cc(OC[C@@H](C)OC(=O)[C@H](C)N)c(C)c34)ccc2[nH]1 | 71.5%
14 | CO[C@H]1/C=C/C=C/C=C/C[C@H](OC(=O)[C@@H](C)NC(=O)C2CCCCC2)[C@H](C)[C@@H](O)/C(C)=C\CCC2=CC(=O)C=C(NC(=O)C1)C2=O | -40.9% (active)
15 | CCCC/C=C/[C@@H]1C[C@H]1CCO | 96.1%
16 | CCCCCNCCCCCNc1cc(OC)cc2cccnc12 | 45.3%
17 | CCN(CC)CCCC(C)NCCCNc1cccc2cccnc12 (stereo not given) | 90%
18 | Cc1nnc(/N=C2\NC(=O)/C(=C/c3ccc(N(C)C)cc3)S2)s1 | 87.2%
19 | O=C(Nc1ccc(-n2cc(-c3ccncc3)c(-c3ccc(Cl)c(O)c3)n2)cc1)c1ccc(Cl)c(C(F)(F)F)c1 | -12% (active)
20 | COc1ccc(-c2nc3c(c(-c4ccc(Cl)cc4)nn3-c3ccccc3)c(-c3ccc(O)cc3)c2C#N)cc1 | 54.8%
21 | CC(C)CCNCC(O)Cn1c2ccccc2c2ccccc21 (stereo not given) | 2.41% (active)
22 | CCN(CC)CCCN1C(=O)c2c(c(C)c3c(oc4ccc(OC)cc43)c2C)C1=O | 103%
23 | COc1cc(-c2nc3occn3c2-c2ccnc(NCCCNS(=O)(=O)c3ccccc3)n2)ccc1F | 5.92% (active)
24 | O=C(Nc1nonc1-c1ccccc1)c1ccc(C(F)(F)F)cc1 | 101%
25 | COc1cc(/C=C2\C=C(c3ccc(F)cc3)N(Cc3ccccc3)C2=O)cc(OC)c1OC | 49.9%
26 | CCCCCSB(SCCCCC)c1ccccc1 | 102%
27 | CCOC(=O)c1cc(C(=O)c2ccc(Cl)cc2)n2ccc(-c3cc[n+](CC(=O)c4ccc(OC)cc4)cc3)cc12 | 70.7%

Row | SMILES | growth
28 | C[C@H]1[C@H]2[C@H]3CC[C@@H]4[C@@]5(C)CC[C@H](O)C(C)(C)[C@@H]5CC[C@@]4(C)[C@]3(C)CC[C@]23CO[C@]1(C)[C@@H](C(=O)/C=C\c1cccnc1)C3 | 20.5%
29 | O=C1COCCN1c1ccc(Nc2nc(Cl)nc(OCc3cn(Cc4ccccc4)nn3)n2)cc1 | 62.1%
30 | CCOC(=O)c1c2c(n3cccc(F)c13)C(=O)c1ncccc1C2=O | 39.6%
31 | O=C1CCC(c2c(O)cc(O)c3c(=O)c(O)c(-c4ccc(O)c(O)c4)oc23)N1 (stereo not given) | 108%
32 | COc1ccc2c(c1)N(Cc1ccc(Cl)cc1)CCC2N1CCCC1=O (stereo not given) | 42.3%
33 | COc1ccc(C(=O)c2sc3nc(C)cc(C)c3c2N)cc1OC | 88%
34 | CC(C)Sc1nc(Nc2ccc(S(N)(=O)=O)cc2)c(C#N)c(-c2ccc(F)cc2)n1 | 92.7%
35 | CC(=O)Nc1cccc(Nc2nc(N[C@H](C)c3ccccc3)c3ccccc3n2)c1 | 6.66% (active)
36 | COc1cc2oc(-c3cccc(N)c3)cc(=O)c2c(OC)c1OC | 99.9%
37 | O=Nc1c(O)ccc2ccccc12 | 78.9% and 81.4%
38 | Cc1cc(Nc2cc(N3CCN(C)CC3)nc(/C=C/c3ccccc3)n2)n[nH]1 | -17.8% (active)
39 | COC(=O)C1=C(C(=O)OC)C23C=C(C)C1C2=C(C)C1(CC1)[C@@](C)(O)C3=O (stereo not given in full) | -54.2% (active)
40 | N#Cc1c(-c2ccccc2)cc(-c2ccccc2)n(CCC(=O)O)c1=O | 26.6%
41 | C=C(C)[C@@H]1CC[C@]2(C)[C@H](CC=C3[C@@H]4CC(C)(C)CC[C@]4(C=O)CC[C@]32C)[C@@]1(C)CCCN | 51.3%
42 | Nc1c(C(=O)Nc2ccccn2)sc2nc3c(cc12)C(O)CCC3 (stereo not given) | 15%
43 | CN(C)CC(O)c1ccc2cc(Br)c3ccccc3c2c1 (stereo not given) | -0.132% (active)
44 | COc1ccc(-c2cc(C(=O)Nc3ccc(Br)cc3)nc3[nH]c(=O)sc23)cc1 | 33.2%
45 | O=c1cc(/C(=C2/C=CC=N2)c2ccc[nH]2)c2cc(Cl)ccc2o1 | 2.6% (active)
46 | COC(=O)C(CC(=O)c1ccc(-c2ccccc2)cc1)c1ccccc1 (stereo not given) | 52.5%
47 | O=Cc1ccccc1C(=O)O | -6.83% (active)
48 | Cc1c(C(=O)N[C@@H](Cc2ccccc2)C(=O)C(=O)NCCc2ccccc2)[nH]c2ccccc2c1=O | 110%
49 | O=C(Cc1ccc(/C=C/C(=O)c2ncc[nH]2)cc1)Nc1ccc(Cl)cc1 | 9.49% (active)
50 | O=C(O)CNC(=O)C1(N2C(=O)c3ccccc3C2=O)CCCC1 | 98.1%
51 | CCN(CC)c1ccc(C(=N)c2ccc(N(CC)CC)cc2)cc1 | -24.8% (active)
52 | CCCCCC/C=C\CCCCCCCCCc1cc(O)cc(OC)c1O | -54.1% (active)
53 | C=CCn1c(SCC(=O)Nc2cccc(C(=O)/C=C/c3ccc(C)cc3)c2)nc2ccccc2c1=O | 76.3%
54 | CCC(CCCN(CC)CCc1ccccc1)OC(=O)c1cc(OC)c(OC)c(OC)c1 (stereo not given) | 93.1%

Row | SMILES | growth
55 | CC(C)C1=C[C@@]23CC[C@H]4[C@](C)(COCCC#N)CCC[C@]4(C)[C@H]2C[C@@H]1[C@@H]1[C@H]3[C@@H](OCCC#N)CC[C@@H]1OCCC#N | -4.51% (active)
56 | CCOC(=O)C1=C(C)N=c2s/c(=C\c3cc(Cl)ccc3O)c(=O)n2C1c1ccc(OC)cc1 (stereo not given) | 94.8%
57 | COc1cc(OC)cc(C(=O)Nc2sc3c(c2C(N)=O)CCC(=O)C3)c1 | 37.1%
58 | COc1ccc2c(c1)[nH]c(=O)c1c3cc(OC)ccc3cn21 | 5.66% (active)
59 | Cc1ccc(S(=O)(=O)NCCNc2nccc(-c3c(-c4ccc(O)cc4)nc4sccn34)n2)cc1 | 85.3%
60 | Cc1ccc(NC(=O)/C=N/O)cc1C | 62.4%
61 | CC1(C)[C@H](O)CC[C@]2(C)[C@@H]1CC[C@@]13C[C@@H](CC[C@H]12)[C@@](O)(CO)C3 | 106%
62 | O=C(Nc1ccc(-n2ccc3c(NC(=O)c4ccccc4)nccc32)cc1)c1ccc(N2CCOCC2)c(C(F)(F)F)c1 | 42.7%
63 | O=C(CC(SCc1ccccc1)c1ccccc1)c1ccccc1 (stereo not given) | 84.9%
64 | CC(C)CCC[C@@H](C)[C@H]1CC[C@H]2[C@@H]3CC=C4c5sc(Nc6cc(C(F)(F)F)cc(C(F)(F)F)c6)nc5CC[C@]4(C)[C@H]3CC[C@]12C | 105%
65 | C/C(=C\c1ccccc1)C(O)C(=O)c1nc2ccc([N+](=O)[O-])cc2[nH]c1=O (stereo not given) | 89.7%
66 | CCOC(=O)C1(CC(C)C)CCOC1=O (stereo not given) | 99.7%
67 | CCCCCCCCCCCC(=O)C(CCCCCCCCCC)C(=O)Nc1ccccc1 (stereo not given) | 109%
68 | O=C1c2ccc3c4c(ccc(c24)C(=O)N1CCCNCc1ccccc1)C(=O)N(CCCNCc1ccccc1)C3=O | -95.5% (active)
69 | O=C(C[N+](=O)[O-])c1ccc(Cl)cc1 | 112%
70 | COc1ccc(NC(=O)Nc2ccc(Nc3nc(C)cc(Nc4ccc(C)cc4)n3)cc2)cc1 | -68.9% (active)
71 | CNC(=O)c1cc(-n2ccc3cc(NC(=O)c4ccc(N5CCOCC5)c(C(F)(F)F)c4)ccc32)ccn1 | 71.6%
72 | CCS/C(Nc1ccccc1)=C(\C#N)C(=O)N/N=C/c1ccc(Cl)cc1Cl | 19.6%
73 | O=[N+]([O-])c1cccc(N=Nc2ccc(O)cc2O)c1 | 69.6%
74 | NC(=O)c1cnc(Nc2cccc(N)c2)nc1NCCCNC(=O)C1CCC1 | 52.9%
75 | O=C1OC2(c3ccccc31)c1ccccc1-c1ccccc12 | 40.2%
76 | CC(C)CN1CC(C(=O)Nc2ccc3c(c2)-c2ccccc2C3)CC1=O (stereo not given) | 60.5% [50 µM]
77 | Cn1cc(-c2nc(-c3c[nH]c4ccncc34)cs2)c2cc(Br)ccc21 | -71.8% (active)
78 | O=C(COc1ccc(Cl)cc1)N1CCN(Cc2ccc3c(c2)OCO3)CC1 | 98.5%
79 | CCCC[N+](C)(N)CCCC | 106%
80 | Oc1ccc(Cl)cc1/C=N\NC(=S)N/N=C/c1cc(Cl)ccc1O | 1.29% (active)
